Data on 54 compounds can be found in PubChem BioAssay (Tox21).

In assay [1] the target is Acetylcholinesterase (Homo sapiens) (UniProt P22303). The assay is described as follows: Acetylcholinesterase (AChE) small molecule antagonists: colormetric cell-based qHTS assay (AID 1347395). Also: nearly all actives have a fitted effect of over 30% in size. Also: potency is read from the fitted curve at half-maximal effect. Put shortly: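 Colorimetric read-out: DTNB detects thiocholine released when cellular AChE in SH-SY5Y cells hydrolyses acetylthiocholine. Cells attached overnight, received compound for 30 min at 37 C, then substrate mix for 90 min at 37 C.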
Acetylcholinesterase (Homo sapiens), sequence (P22303 whole entry, looked up): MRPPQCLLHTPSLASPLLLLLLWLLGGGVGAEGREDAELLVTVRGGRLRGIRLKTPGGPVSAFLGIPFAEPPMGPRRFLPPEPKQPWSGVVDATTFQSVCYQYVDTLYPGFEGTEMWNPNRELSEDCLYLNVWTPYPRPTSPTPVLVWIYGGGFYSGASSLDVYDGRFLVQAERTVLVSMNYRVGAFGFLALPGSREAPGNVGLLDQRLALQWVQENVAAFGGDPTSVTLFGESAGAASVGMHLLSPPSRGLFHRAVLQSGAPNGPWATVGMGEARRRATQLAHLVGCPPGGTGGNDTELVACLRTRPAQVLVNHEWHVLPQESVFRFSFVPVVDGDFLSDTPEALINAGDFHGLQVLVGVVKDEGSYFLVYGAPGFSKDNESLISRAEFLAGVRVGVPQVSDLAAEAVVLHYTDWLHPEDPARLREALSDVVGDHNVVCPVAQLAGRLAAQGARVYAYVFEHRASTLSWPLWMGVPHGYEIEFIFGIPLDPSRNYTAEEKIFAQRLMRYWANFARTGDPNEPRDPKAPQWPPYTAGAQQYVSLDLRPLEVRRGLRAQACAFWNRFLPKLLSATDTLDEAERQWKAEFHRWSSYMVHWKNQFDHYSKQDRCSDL
For orientation: Quantitative high-throughput screening tests each substance at several concentrations.

Assay [2] shares this target. The assay is described as follows: Acetylcholinesterase (AChE) small molecule antagonists: enzyme-based qHTS assay (AID 1347397). Also: nearly all actives have a fitted effect of over 55% in size. Also: potency is read from the fitted curve at half-maximal effect. The note with it: Potency: AChE enzyme activity inhibition; outcome: AChE enzyme activity inhibition. In a few lines:
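Absorbance-based detection of thiocholine with DTNB served as the read-out. Recombinant human AChE was exposed to compound for 30 min at RT before a 10 min RT incubation with acetylthiocholine.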

Assay [3] shares this target. The assay is described as follows: Acetylcholinesterase (AChE) small molecule antagonists: fluorescence cell-based qHTS assay (AID 1347398). Also: nearly all actives have a fitted effect of over 50% in size. Also: potency is read from the fitted curve at half-maximal effect. The note with it: Potency: AChE activity; outcome: AChE activity. In a few lines:
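Fluorimetric cell-based assay: intact SH-SY5Y cells, 30 min compound preincubation at 37 C, acetylthiocholine substrate with thiol probe Thiolite Green, 40 min RT development, fluorescence 490/520 nm.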

For assay [4] the target is unchanged. The assay is described as follows: Acetylcholinesterase (AChE) small molecule antagonists: enzyme-based qHTS assay with human liver microsomes (AID 1347399). Also: nearly all actives have a fitted effect of over 60% in size. The following applies: Potency: qHTS inhibition; outcome: qHTS inhibition. Put shortly:
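Recombinant human AChE (50 mU/mL in the enzyme mix) and human liver microsomes (0.25 mg/mL final) were preincubated with compound and NADPH (0.25 mg/mL final) for 30 min at 37 C. Acetylthiocholine/DTNB was then added; thiocholine was read colorimetrically after 10 min at room temperature.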

Another assay deals with Aromatase (Homo sapiens) (UniProt P11511). The assay is described as follows: qHTS assay to identify aromatase inhibitors (AID 743083; active = well fitted curve in the direction sought with a large enough effect in the repeat runs; an effect the other way counts as inactive or inconclusive; also: nearly all actives have a fitted effect of over 55% in size; also: potency is read from the fitted curve at half-maximal effect).
Aromatase (Homo sapiens), sequence (P11511 whole entry, looked up): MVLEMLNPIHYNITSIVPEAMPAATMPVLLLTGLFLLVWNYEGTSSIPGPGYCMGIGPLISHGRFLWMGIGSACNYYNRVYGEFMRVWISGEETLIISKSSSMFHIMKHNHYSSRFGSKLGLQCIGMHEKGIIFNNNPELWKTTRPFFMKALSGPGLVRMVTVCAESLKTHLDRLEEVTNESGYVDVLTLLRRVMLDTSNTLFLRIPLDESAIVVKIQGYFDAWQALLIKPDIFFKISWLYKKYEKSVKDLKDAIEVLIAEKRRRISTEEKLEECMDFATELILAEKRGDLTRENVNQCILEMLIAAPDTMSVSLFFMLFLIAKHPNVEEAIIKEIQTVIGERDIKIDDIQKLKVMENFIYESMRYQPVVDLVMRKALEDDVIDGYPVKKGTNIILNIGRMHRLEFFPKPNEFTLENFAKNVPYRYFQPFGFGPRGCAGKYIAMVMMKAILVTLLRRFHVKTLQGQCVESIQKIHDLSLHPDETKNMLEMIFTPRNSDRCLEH
A short description of assay [5]: qHTS assay for small molecule agonists of the p53 signaling pathway (AID 651631). Also: nearly all actives have a fitted effect of over 15% in size. Put shortly: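 Read-out is beta-lactamase FRET fluorescence measured 2 h after substrate addition at room temperature, in HCT-116 cells with a p53 response element-driven reporter exposed to compounds for 16 h at 37 °C.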
Assay [6] deals with Aryl hydrocarbon receptor (Homo sapiens) (UniProt P35869). The assay is described as follows: qHTS assay to identify small molecule that activate the aryl hydrocarbon receptor (AhR) signaling pathway (AID 743085; active = well fitted curve in the direction sought with a large enough effect in the repeat runs; an effect the other way counts as inactive or inconclusive;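 also: HG2L7.5c1 human HepG2 liver cells with stably integrated DRE-driven firefly reporter; series mostly up to about 70 µM; nearly all actives have a fitted effect of over 15% in size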). Put shortly:
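Cell line HG2L7.5c1 (human hepatoma, 20× DRE-luc). Plated, 5 h 37C, compound/DMSO added, 24 h 37C. CellTiter-Fluor 30 min 37C → fluorescence; then ONE-Glo 30 min RT → luminescence.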

“And” between values parts separate entries of the source, which are not always exact repeats. Identical values can stand only once. Records with an inconclusive call do not appear. The source holds several records for some structures; these can differ, active in one and inactive in another. The source made the active and inactive calls. Unless noted, calls follow the shape of the full dose curve.

Aryl hydrocarbon receptor (Homo sapiens), sequence (P35869 whole entry, looked up): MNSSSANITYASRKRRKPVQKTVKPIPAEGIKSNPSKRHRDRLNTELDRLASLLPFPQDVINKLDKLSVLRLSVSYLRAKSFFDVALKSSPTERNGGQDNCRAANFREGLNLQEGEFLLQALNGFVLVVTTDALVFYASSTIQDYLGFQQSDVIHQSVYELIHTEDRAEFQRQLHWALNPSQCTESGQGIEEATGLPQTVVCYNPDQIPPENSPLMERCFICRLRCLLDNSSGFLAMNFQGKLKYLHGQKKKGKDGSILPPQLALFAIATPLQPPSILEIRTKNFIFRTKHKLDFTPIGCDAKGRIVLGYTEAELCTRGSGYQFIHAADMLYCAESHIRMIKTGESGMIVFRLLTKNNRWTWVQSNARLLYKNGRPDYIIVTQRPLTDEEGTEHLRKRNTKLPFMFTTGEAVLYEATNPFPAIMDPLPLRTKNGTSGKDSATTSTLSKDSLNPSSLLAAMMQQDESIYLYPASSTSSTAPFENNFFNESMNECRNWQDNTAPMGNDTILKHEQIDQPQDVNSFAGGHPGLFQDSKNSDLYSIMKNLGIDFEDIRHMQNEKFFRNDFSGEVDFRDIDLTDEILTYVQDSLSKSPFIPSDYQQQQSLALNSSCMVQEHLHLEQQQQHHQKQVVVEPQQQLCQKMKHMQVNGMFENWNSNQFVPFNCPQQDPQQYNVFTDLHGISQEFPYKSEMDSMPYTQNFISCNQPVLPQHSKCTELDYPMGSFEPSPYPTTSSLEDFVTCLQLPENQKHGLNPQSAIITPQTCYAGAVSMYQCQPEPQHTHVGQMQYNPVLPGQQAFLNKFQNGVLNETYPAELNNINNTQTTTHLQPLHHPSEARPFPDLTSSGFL

As for `Oc1c(Cl)cc(Cl)c2cccnc12`, the Potency entry in assay [1], in assay [2], in assay [3] and in assay [4] was “inactive” in each case.

`CC(C)=O`: the Potency result (with Aromatase (Homo sapiens); in assay [1]; in assay [2]; in assay [3]; in assay [4]) was “inactive” each time.

In the case of `CCc1cccc(CC)c1`, the Potency entry in assay [1], in assay [2] and in assay [4] was “inactive” in each case.

On to `CCO[Si](CCC#N)(OCC)OCC`, for which the Potency result in assay [1], in assay [2], in assay [3] and in assay [4] was “inactive” in each case.

`CCCCN(CCO)CCO`: the Potency entry in assay [1], in assay [2], in assay [3] and in assay [4] was “inactive” each time.

On to `O=C(O)CC(=O)O`, for which the Potency entry in assay [1], in assay [2] and in assay [4] was “inactive” throughout.

For `CN(C)c1cc(NC(=O)CNC(C)(C)C)c(O)c2c1C[C@H]1C[C@H]3[C@H](N(C)C)C(=O)C(C(N)=O)=C(O)[C@@]3(O)C(=O)C1=C2O`, the Potency result in assay [1], in assay [2], in assay [3] and in assay [4] was “inactive” throughout.

`CC(C)=CC(C)(C)C`: the Potency entry in assay [1], in assay [2], in assay [3] and in assay [4] was “inactive” in each case.

For `C=CC(C)(CCC=C(C)C)OC(C)=O` (configuration not stated), the Potency result in assay [1], in assay [2], in assay [3] and in assay [4] was “inactive” in each case.

As for `CCCCCCCCCCCCCCCC[N+](C)(C)CC`, the Potency result in assay [1] and in assay [4] was “inactive” in each case. Besides, the Potency in assay [2] was 71.2 µM (active); in assay [3], 63.5 µM (active) and 38.9 µM (active).

Take `CC(C)(O)CCc1ccccc1`: the Potency entry in assay [1], in assay [2], in assay [3] and in assay [4] was “inactive” each time.

Consider `CC(C)(C)C(=O)CCc1ccc(Cl)cc1`, for which the Potency entry in assay [1], in assay [2] and in assay [4] was “inactive” each time.

Regarding `O=C(CCCCC(=O)Nc1c(I)cc(I)c(C(=O)O)c1I)Nc1c(I)cc(I)c(C(=O)O)c1I`, the Potency result in assay [1], in assay [2], in assay [3] and in assay [4] was “inactive” in each case.

`C1CNCCN1`: the call in assay [1], in assay [2] and in assay [4] was inactive.

Regarding `COP(=O)(OC)OC(c1ccc(Cl)cc1)P(=O)(OC)OC` (configuration not stated), the Potency result in assay [1], in assay [2], in assay [3] and in assay [4] was “inactive” throughout.

As for `C1CN(CCOCCN2CCOCC2)CCO1`, the Potency entry in assay [1], in assay [2], in assay [3] and in assay [4] was “inactive” each time.

Regarding `O=C(O)CCCC(=O)O`, the Potency in assay [1] is 6.21 µM (active) and inactive. Also, the Potency entry in assay [2] and in assay [4] was “inactive” in each case.

Take `CCCCCCCCCCCCC`: the Potency result in assay [1], in assay [2] and in assay [4] was “inactive” in each case.

With `O=C(O)C[C@H](NC(=O)OCc1ccccc1)C(=O)O`, the Potency result in assay [1], in assay [2], in assay [3] and in assay [4] was “inactive” throughout.

For `CCC(C)C=O` (configuration not stated), the Potency entry in assay [1], in assay [2], in assay [3] and in assay [4] was “inactive” in each case.

Take `CN(C)CCN(C)CCN(C)C`: the Potency entry in assay [1], in assay [2], in assay [3] and in assay [4] was “inactive” in each case.

`CO[Si](CCCOCC1CO1)(OC)OC` (configuration not stated): the Potency entry in assay [1], in assay [2] and in assay [4] was “inactive” throughout.

Regarding `c1ccc2c(c1)Oc1ccccc1S2`, the Potency result in assay [1], in assay [2] and in assay [4] was “inactive” in each case.

Regarding `CCCCCCCCCC`, the Potency result in assay [1], in assay [2], in assay [3] and in assay [4] was “inactive” in each case.

Take `NC1CCCCC1`: the Potency entry in assay [1], in assay [2] and in assay [4] was “inactive” in each case.

For `CCC(C)c1nccnc1OC` (configuration not stated), the Potency entry in assay [1], in assay [2] and in assay [4] was “inactive” throughout.

For the compound `Cc1ccc(O)c(C(=O)c2ccccc2)c1`, the Potency entry in assay [1], in assay [2], in assay [3] and in assay [4] was “inactive” in each case.

As to `CC(=O)Nc1ccc(C)c(Cl)c1`, the Potency entry in assay [1], in assay [2], in assay [3] and in assay [4] was “inactive” throughout.

For the compound `CC(=O)OC1CCC(C(C)(C)C)CC1` (configuration not stated), the Potency entry in assay [1], in assay [2], in assay [3] and in assay [4] was “inactive” each time.

Turning to `O=C(O)CCCCCCCCCCCC(=O)O`, the Potency entry in assay [1], in assay [2], in assay [3] and in assay [4] was “inactive” each time.

In the case of `Cc1ccc([N+](=O)[O-])c(C)c1`, the Potency entry (in assay [5]; with Aromatase (Homo sapiens); in assay [6]; in assay [1]; in assay [2]; in assay [3]) was “inactive” throughout. Further, the Potency result in assay [4] was “inactive”.

`COC(=O)N/N=C/c1c[n+]([O-])c2ccccc2[n+]1[O-]`: the Potency entry in assay [1], in assay [2], in assay [3] and in assay [4] was “inactive” each time.

As to `O=C1c2ccccc2C(=O)N1SC1CCCCC1`, the Potency is 30.6 µM (active) in the assay with Aromatase (Homo sapiens); 39.9 µM (active) and inactive in assay [1]; 31.7 µM (active) and inactive in assay [2]; 22.4 µM (active) and inactive in assay [3]. Also, in assay [4], the Potency entry was “inactive”.

For `CCOC(OCC)OCC`, the Potency result in assay [1], in assay [2], in assay [3] and in assay [4] was “inactive” in each case.

Consider `CCC(CO)CO`, for which the Potency result in assay [1], in assay [2], in assay [3] and in assay [4] was “inactive” throughout.

As for `Cc1cccc(C)c1NC(=O)CN1CCN(CCCC(c2ccc(F)cc2)c2ccc(F)cc2)CC1`, the Potency result in assay [1], in assay [2] and in assay [4] was “inactive” in each case.

As for `CC(CN(CCN(CC(C)OCCO)CC(C)OCCO)CC(C)OCCO)OCCO` (configuration not stated), the Potency result in assay [1], in assay [2] and in assay [4] was “inactive” in each case.

As for `NC(=O)Cc1cccc2ccccc12`, the Potency entry in assay [1], in assay [2] and in assay [4] was “inactive” throughout.

In the case of `Clc1ccc(Sc2cc(Cl)c(Cl)cc2Cl)cc1`, the Potency entry in assay [1], in assay [2] and in assay [4] was “inactive” each time.

Regarding `CN(C)c1ccc(C(=N)c2ccc(N(C)C)cc2)cc1`, the Potency in assay [1] is 7.01 µM (active) and inactive. Moreover, the Potency result in assay [2] and in assay [4] was “inactive” each time.

`NCCN1CCNC1=O`: the Potency result in assay [1], in assay [2] and in assay [4] was “inactive” each time.

Turning to `CC1=CC(=O)CC(C)(C)C1`, the Potency result in assay [1], in assay [2] and in assay [4] was “inactive” throughout.

For the compound `CCCCCCCCC=O`, the Potency result in assay [1], in assay [2] and in assay [4] was “inactive” each time.

On to `C[Si]1(C)O[Si](C)(C)O[Si](C)(C)O[Si](C)(C)O1`, for which the Potency result in assay [1], in assay [2] and in assay [4] was “inactive” in each case.

As to `CNC(=O)Nc1ccc(Cl)c(Cl)c1`, the Potency result in assay [1], in assay [2] and in assay [4] was “inactive” in each case.

On to `NCCS(=O)(=O)O`, for which the Potency result in assay [1], in assay [2] and in assay [4] was “inactive” throughout.

On to `C[N+](C)(C)CCO`, for which the result in assay [1], in assay [2] and in assay [4] was inactive.

As to `O=C(O)c1cc(Br)c(O)c(Br)c1`, the Potency result in assay [1], in assay [2] and in assay [4] was “inactive” throughout.

Regarding `CCN(CC)c1ccc2c(C)cc(=O)oc2c1`, the Potency entry in assay [1], in assay [2] and in assay [4] was “inactive” throughout.

On to `CCCCC/C=C/C=C/C=O`, for which the Potency entry in assay [1], in assay [2] and in assay [4] was “inactive” each time.

`CCOC(=O)CC1(C)OCC(C)O1` (configuration not stated): the Potency entry in assay [1], in assay [2] and in assay [4] was “inactive” in each case.

As to `Cc1nnc(NS(=O)(=O)c2ccc(N)cc2)s1`, the Potency result in assay [1], in assay [2] and in assay [4] was “inactive” each time.

Turning to `OC12N=C(c3ccccc3)SC1Cc1cc(Cl)ccc12` (configuration not stated), the Potency entry in assay [1], in assay [2] and in assay [4] was “inactive” each time.

Consider `CCCCOCCOCCOC(C)=O`, for which the Potency entry in assay [1], in assay [2] and in assay [4] was “inactive” in each case.
